The values that follow come from the supplement of paper PMC6555819.

The assay has as its system RARb:RXRa (NR concentration 270 nM, RXRa partner concentration 90 nM). Kind of assay: PBM binding z-score (relative to random genomic background probes); higher = stronger binding; sequences stand for … in GC…GCGATTGACAGCGTAGAATGAAGG
In short, it runs like this:
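Custom Agilent 4×180K protein-binding microarrays carried double-stranded probes, each with a 34-nt variable region. These regions held direct-repeat seeds, single-nucleotide variants, half-site ablations and random human genomic background sequences. Ligand-free nuclear receptor dimers were incubated on the arrays for 1 h, antibodies against each partner (one per run) detected binding, and scanned fluorescence was regression-normalized. Binding z-scores take the random background probes as reference.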
In the case of CGAACTAGGTAACCAGGACAGTGAAGAGGTTGGA, the PBM binding z-score is 0.0285.

Take CGAACTAGGTCAAAGGACAGTTAAAGGCGACGTA: the PBM binding z-score was 4.

With CGAACTAGGTCAAAGGACAGTGCAAGGCGACGTA, the PBM binding z-score came out at 4.02.

Regarding CGAACTAGGTTACCAGGACAGTGAAGAGGTTGGA, the PBM binding z-score turned out to be 1.13.

Sequence CGAACTAGGTCACCAGGAGAGTGAAGAGGTTGGA returned a PBM binding z-score of 4.04.

ATATGTAGGTTAGGGTCATCCAGAAAGTAGGGAA registered a PBM binding z-score of 3.55.

As to CGAACTAGGTCACCCGGACAGTGAAGAGGTTGGA, the PBM binding z-score is 4.22.

Turning to ATATGTAGGTTTGGGTCATTCAGAAAGTAGGGAA, the PBM binding z-score came to 2.07.

As for CGAACTAGGTCAAAGGACAGGGAAAGGCGACGTA, the PBM binding z-score came to 3.9.

Regarding CGAACTAGGTCACAGGACAGTGAAAGGCGACGTA, the PBM binding z-score came to 4.11.

Regarding CGAAATAGGTCACCAGGACAGTGAAGAGGTTGGA, the PBM binding z-score came to 4.78.

As to CGAACTAGGTCGAAGGACAGTGAAAGGCGACGTA, the PBM binding z-score was determined as 1.18.

CGAACTAGTTCAAAGGACAGTGAAAGGCGACGTA gave a PBM binding z-score of 1.91.

Consider ATATGTAGGTTATGGTCATTCAGAAAGTAGGGAA, for which the PBM binding z-score is 1.4.

CGAACTAGGTTAAAGGACAGTGAAAGGCGACGTA displayed a PBM binding z-score of 1.72.

CGAACTAGGTCAAAGGACAGAGAAAGGCGACGTA: the PBM binding z-score is 3.88.

In turn, CGAACTAGGTCACCAGGACAGTGATGAGGTTGGA displayed a PBM binding z-score of 4.16.

With ATATGTAGGTTAGGGTCATGCAGAAAGTAGGGAA, the PBM binding z-score was determined as 3.66.

CGAACTAGGTCAAAGGACAGTGACAGGCGACGTA had a PBM binding z-score of 4.01.

On to CGTACTAGGTCAAAGGACAGTGAAAGGCGACGTA, for which the PBM binding z-score was 3.85.

As to ATACGTAGGTTAGGGTCATTCAGAAAGTAGGGAA, the PBM binding z-score was 3.39.

Sequence ATATGTAGGTTAGGGTCATTAAGAAAGTAGGGAA had a PBM binding z-score of 3.32.

CGAACTAGGTGACCAGGACAGTGAAGAGGTTGGA gave a PBM binding z-score of 0.744.

In turn, CGAACTAGGTCATAGGACAGTGAAAGGCGACGTA returned a PBM binding z-score of 3.5.

CGAGCTAGGTCAAAGGACAGTGAAAGGCGACGTA showed a PBM binding z-score of 4.04.

In the case of ATATGTAGGTGAGGGTCATTCAGAAAGTAGGGAA, the PBM binding z-score was found to be 2.97.

In turn, ATAGGTAGGTTAGGGTCATTCAGAAAGTAGGGAA registered a PBM binding z-score of 4.

In turn, AGATGTAGGTTAGGGTCATTCAGAAAGTAGGGAA registered a PBM binding z-score of 3.39.

Turning to AAATGTAGGTTAGGGTCATTCAGAAAGTAGGGAA, the PBM binding z-score came to 3.64.

CGAACTAGGTCAAAGGAAAGTGAAAGGCGACGTA showed a PBM binding z-score of 3.55.

On to CGAACTAGGTCACCAGGACATTGAAGAGGTTGGA, for which the PBM binding z-score worked out at 4.21.

The sequence CGAACTAGGTCAAAGGACAGTCAAAGGCGACGTA came in with a PBM binding z-score of 3.87.

The sequence CGAAATAGGTCAAAGGACAGTGAAAGGCGACGTA gave a PBM binding z-score of 4.49.

ATATGAAGGTTAGGGTCATTCAGAAAGTAGGGAA had a PBM binding z-score of 3.66.

ATATGTGGGTTAGGGTCATTCAGAAAGTAGGGAA registered a PBM binding z-score of 3.45.

In the case of CGAACTAGGTCAAAGGACAGTAAAAGGCGACGTA, the PBM binding z-score turned out to be 4.06.

As for ATATGTAGGTTAGGGGCATTCAGAAAGTAGGGAA, the PBM binding z-score was determined as 1.86.

Take CGAACTAGGTCACCAGGCCAGTGAAGAGGTTGGA: the PBM binding z-score was 4.22.

As to CGAACTAGGTCACCAAGACAGTGAAGAGGTTGGA, the PBM binding z-score is 4.07.
